# Screening data as filed in PubChem.
# Nrf2 ARE act: activates Nrf2 signaling. 410,000 compounds, 0.31% hits. AID 624171. AREc32 ARE-luciferase reporter (MCF7-derived line), luminescence, 24 h. Potency, µM (series often up to 46.1 µM), hits mostly activators; also: nearly all actives have a fitted effect of over 65% in size
#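 Luminescent ARE reporter assay in AREc32_Fluc cells: overnight plating at 37 deg C, 24 hr compound incubation, Steady-Glo added, 30 min RT before reading.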
# BRCA1 expr up: increases BRCA1 expression. MCF7-BRCA1-FFLuc reporter, luminescence, 48 h; response scale: scaled: vehicle 0%, 10 µM genistein 100%. Potency, µM (highest dose often 46.1 µM), usual class: activators. 380,000 compounds, 1.1% hits. AID 624202; also: nearly all actives have a fitted effect of over 80% in size
#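 48 h compound treatment of MCF7-BRCA1-FFLuc cells (phenol-red free MEM, 37 °C), then 15 min with luciferase substrate and luminescence imaging.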
# IL2 activator: IL-2 activation | AID 652025 | IL-2 activation reporter assay, cell-based qHTS; stimulated with anti-CD3/CD4/CD28 beads; in transgenic mouse T cells | 360,000 compounds, 0.065% hits | activation, % (series mostly up to about 46 µM); in the data active = activation above about 50%; inconclusive = mostly about 30% to 49%
#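 Using fluorescent plate cytometry, EGFP and DsRed are detected in transgenic mouse T cells stimulated 18 h at 37 degrees C with antibody-coated beads after 60 min compound pretreatment.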
# ELG1 DNA repair: inhibitors of ELG1-dependent DNA repair in HEK293T cells | HEK293T ELG1-luciferase reporter, luminescence, 16 h; DNA damage induced by 5-fluorouridine | Potency, µM (series often up to 46.1 µM), hits mostly inhibitors | 330,000 compounds, 2.3% hits | AID 504467; also: nearly all actives have a fitted effect of over 55% in size
#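 HEK293T cells expressing luciferase-tagged ELG1 (2,000/well) received 5-Fluorouridine plus compound or DMSO for 16 hr at 37 °C. Luciferase was read by ONE-Glo luminescence after 30 min at room temperature.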
# A number is an active result; n = inactive; u = inconclusive; x = no result given; [ ] = another dose, or the depositor's remark. Compounds with a hit are over-represented: about 3.1% of the library has one in this group of screens. Unless noted, calls follow the shape of the dose curve; as a rule, active = well fitted curve in the direction sought with a large enough effect; inconclusive = small, poorly fitted or top-dose-only effect, or another doubt; inactive = no such curve, though single readings can be large; an effect the other way counts as inactive or inconclusive.
SMILES,Nrf2 ARE act,BRCA1 expr up,IL2 activator,ELG1 DNA repair
COc1cccc(S(=O)(=O)Nc2ccc(C(=O)N3CCN(C(=O)c4ccco4)CC3)cc2)c1,n,n,n,18µM
COc1ccccc1NC(=O)N(Cc1ccco1)Cc1cc2c(C)ccc(C)c2[nH]c1=O,n,n,n,5.2µM
CCOc1cc(C(=O)Nc2ccc3c4c(cccc24)C(=O)N3CC)cc(OCC)c1OCC,n,n,n,20.6µM
O=[N+]([O-])c1ccc(-c2nc(-c3cccs3)c(-c3cccs3)[nH]2)cc1,n,n,n,20.6µM
Oc1[nH]c2ccccc2c1N=Nc1ccc(F)cc1,n,n,191,u
COc1ccc(CC(=O)Nc2nc(-c3ccc(F)c(F)c3)cs2)cc1,n,n,n,21µM
CCOc1ccc(CCNC(=O)c2oc(=O)c3ccccc3c2-c2ccc(C)cc2)cc1OCC,n,n,x,x
Nc1c(-c2ccccc2)c(CSc2nc3ccccc3[nH]2)nn1-c1cccc(Cl)c1,n,n,n,2.9µM
CCC(=O)NC(c1cccs1)c1ccc2cccnc2c1O (configuration not stated),n,n,n,3.7µM
O=C(c1cccc2ccccc12)N1CCN(S(=O)(=O)c2ccccc2)CC1,x,n,x,x
Cc1ccc2c(CC(=O)Nc3ccc(S(=O)(=O)N4CCCCC4)cc3)coc2c1C,n,x,x,x
O=C(NCC(c1cccnc1)N1CCc2ccccc2C1)C(=O)Nc1cccc(Cl)c1 (configuration not stated),n,x,x,x
COc1cc(C#Cc2ccc3cc(CCO)oc(=O)c3c2)cc(OC)c1,n,7.1µM,n,u
Cc1ccc2c(=O)cc(C(=O)Nc3c(C(=O)Nc4cccc(Cl)c4)oc4ccccc34)oc2c1,n,x,x,x
COc1cccc2cc(-c3ccccc3)c(=O)oc12,n,2.5µM,n,u
COc1cc(/C=C2/SC(=S)N(CCC(=O)Nc3cccnc3)C2=O)cc(OC)c1OC,n,n,n,x
Clc1ccc(-c2nnc(-c3ccc4ccccc4c3)o2)cc1,n,2µM,n,x
CCCC(=O)NC(c1ccccc1OC)c1ccc2cccnc2c1O (configuration not stated),n,n,n,4.1µM
Cc1cccc(Nc2ncc3c(n2)CC(C)CC3=O)c1 (configuration not stated),n,5µM,n,u
COc1ccccc1/C=C/C(=O)N1CCN(S(=O)(=O)c2cccs2)CC1,n,n,n,21µM
CCC1CN(C(=O)N2CCC(C(=O)NCc3cccc(C)c3)CC2)c2ccccc2O1 (configuration not stated),n,x,x,x
Cc1occc1C(=O)NC1CCCCCCC1,n,14µM,n,u
O=[N+]([O-])c1ccc(-c2nc(-c3ccncc3)no2)cc1,n,2.51µM,n,u
CCn1cc(C(=O)NCc2ccc3c(c2)OCO3)c(=O)c2cc(S(=O)(=O)N(C)C)ccc21,n,n,n,16µM
CC(=O)c1c(C)[nH]c(C(=O)NC2CCSc3ccccc32)c1C (configuration not stated),n,n,n,5.8µM
SMILES,Nrf2 ARE act,BRCA1 expr up,IL2 activator,ELG1 DNA repair
COc1cc(/C=N/Nc2nc(N3CCCCC3)nc(N3CCCCC3)n2)ccc1OC(=O)c1ccco1,x,x,x,n
Cc1ccc2c(c1)[nH]c1c(N3CCN(Cc4ccccc4)CC3)ncnc12,n,n,n,18µM
CCc1ccccc1NC(=O)Cn1nc(N2CCN(c3ccccc3OC)CC2)ccc1=O,n,x,x,x
COc1ccc(C(=O)Nc2nc3ccc(OC)cc3s2)cc1,n,2.24µM,n,u
Cc1cc(C)n2nc(SCc3cccc(S(=O)(=O)N(C)C)c3)nc2n1,u,n,n,n
CCc1ccccc1NC(=O)C(=O)NCC(c1cccnc1)N1CCN(c2ccccc2F)CC1 (configuration not stated),n,x,x,x
O=C(Nc1ccccc1C(=O)Nc1nncs1)c1ccccc1,n,n,n,21µM
COCCN=C1NN=C(c2ccc(C)c([N+](=O)[O-])c2)CS1,n,3.16µM,n,u
O=c1[nH]c(CN2CCN(c3ccccc3O)CC2)nc2scc(-c3ccccc3Cl)c12,n,n,n,21µM
CCc1ccc(CNC(=O)CCSCc2ccccc2F)cc1,n,x,x,x
COc1ccc(S(=O)(=O)N2CCOCC2)cc1NC(=O)COC(=O)c1ccc([N+](=O)[O-])s1,n,n,n,23.1µM
COC(=O)c1c(C)n(-c2ccccc2)c2ccc(O)cc12,n,n,n,u
COCCNC(=O)CCCn1c(SCC(=O)Nc2ccc(F)cc2)nc2c(sc3ccccc32)c1=O,n,x,x,x
O=C(COc1cccnc1[N+](=O)[O-])Nc1cccc(Br)c1,n,11.2µM,n,u
CCc1ccccc1NC(=O)Cn1nnc(-c2nc(-c3ccncc3)no2)c1N,n,x,x,x
O=C(Nc1cccc([N+](=O)[O-])c1)c1ccc([N+](=O)[O-])o1,n,n,n,x
Cn1c(=O)c2c(nc(SCCCC#N)n2Cc2c(F)cccc2Cl)n(C)c1=O,n,n,n,16µM
CCC(C)NC(=O)c1ccc(Cn2c(=O)c3cccn3c3cccnc32)cc1 (configuration not stated),n,x,x,x
C[C@H](NC(=O)[C@@H]1Cc2ccccc2CN1)C(=O)Nc1ccc2c(c1)OCCO2,n,n,n,u
Cc1ccc(-c2nc(NC(=O)c3nn(C)cc3[N+](=O)[O-])sc2C)cc1C,u,n,n,9.2µM
CC(C)Cn1c(CN2CCN(c3cccc(Cl)c3)CC2)nc2c1c(=O)[nH]c(=O)n2C,n,n,x,x
O=C(Nc1nc2ccc(F)cc2s1)c1ccc([N+](=O)[O-])o1,3.2µM,n,n,x
Cc1nc2nc(-c3ccco3)[nH]n2c(=O)c1Cc1ccccc1,u,n,n,n
Cc1cccc2nc(CSc3ccc(Cl)cc3)cn12,n,4.5µM,n,u
COc1cccc(CN2CCN(C(=O)c3ccc(-c4ccccc4)cc3)CC2)c1OC,n,n,n,18µM
C=CCn1cc(C(=O)NCCCOCC)c(=O)c2cc(S(=O)(=O)N(CC)CC)ccc21,n,n,n,18µM
CCC(=O)N1c2ccccc2CC1C(=O)NCCc1ccccc1OC (configuration not stated),n,x,x,x
